We go through 6 compounds from PubChem BioAssay (NCATS).

In assay [1] the target is Lysosomal acid glucosylceramidase (Homo sapiens) (UniProt P04062). Put plainly: Glucocerebrosidase-p2 (AID 348; in the data active means potency below about 10 µM; further: potency means the concentration at half of the fitted maximal effect). Particulars: purified GBA, blue fluorogenic substrate, 40 min. The gist of the method:
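Normal human glucocerebrosidase (0.2 nM) with blue fluorogenic substrate (80 uM final) in citrate/phosphate pH 5.9 with 10mM sodium taurocholate, 0.01% tween-20; 40 min RT, NaOH/glycine stop; fluorescence Ex 365/Em 440; AC50 from a titration from 0.6 nM upwards.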

The nature of assay [2]: AP1 Signaling Pathway (AID 357; active means well fitted curve in either direction with a large enough effect, not every such curve was filed as active;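 further: ME-180 reporter cells stimulated with EGF at its EC50 level; on the % scale 0 is the no-effect control and ±100 the full control effect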). Particulars: ME-180 AP-1-bla reporter, EGF-induced, beta-lactamase ratio, 5 h; at 7.69 µM (top of the series) unless noted. The essentials:
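Titration-series screen for positive or negative modulators of EC50 EGF-induced signaling in ME-180 cells carrying an AP-1-driven beta-lactamase reporter. After 5 hours at 37 degrees Celsius, CCF4 460nm/530nm emission ratio gave %Activity; AC50 values derived.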

Assay [3] addresses Cytochrome P450 1A2 (Homo sapiens) (UniProt P05177). Nature of the assay: p450-cyp1a2 (AID 410; calls by dose curve; further: potency means the concentration at half of the fitted maximal effect). To be noted: recombinant CYP1A2, luciferin-ME demethylation, luminescence; series mostly up to 57 µM. The gist of the method:
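20nM CYP1A2, 100uM Luciferin-ME (=Km), 100mM KPO4; cpd 10 min RT; +NADPH regen, 60 min RT; stop/detect 20 min; luminescence. Normalized to furafylline 57 uM = full inhibition.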

Assay [4] is described as follows: NFAT Signaling Pathway (AID 444; active means well fitted curve in either direction with a large enough effect, not every such curve was filed as active;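 further: carbachol stimulus at about its EC50 of 1 µM final; on the % scale 0 is the no-effect control and ±100 the full control effect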). Particulars: Jurkat NFAT-bla M1, carbachol, beta-lactamase ratio, 5 h; at 7.69 µM (top of the series) unless noted. The gist of the method:
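Jurkat cells with NFAT-driven β-lactamase reporter and co-expressed M1 receptor, stimulated with carbachol (final 1 uM, ~EC50), compound titration, 5 h at 37 °C. CCF4 loaded 1 h at RT; 460/530 nm ratio gave %activity and AC50.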

Assay [5] is described as follows: Stat Signaling Pathway (AID 446; active means well fitted curve in either direction with a large enough effect, not every such curve was filed as active;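 further: ME-180 cervical cancer cells given 40 pM IL-6 alongside compound; SIE-controlled beta-lactamase reporter measured as 460/530 nm FRET emission ratio; on the % scale 0 is the no-effect control and ±100 the full control effect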). To be noted: ME-180 (cervical carcinoma) SIE beta-lactamase reporter, IL-6 stimulated, 5 h; at 7.69 µM (top of the series) unless noted. The gist of the method: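 Overnight-plated ME-180 cells bearing a STAT Inducible Element beta-lactamase reporter; 5 h co-exposure to compound and 40 pM IL-6; values normalized to 300 pM IL-6 and 125 nM JAK inhibitor controls.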

The target of assay [6] is Glucocorticoid receptor (Homo sapiens) (UniProt P04150). Put plainly: GR-GFP Redistribution (AID 450;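 active means compounds whose dose series gives a full or clear partial fitted curve of increased nuclear translocation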; further: potency means the concentration at half of the fitted maximal effect). To be noted: U2OS GR-GFP nuclear translocation, laser cytometry, 2 h.
Glucocorticoid receptor (Homo sapiens), sequence (P04150 whole entry, looked up, the tested form may be a part): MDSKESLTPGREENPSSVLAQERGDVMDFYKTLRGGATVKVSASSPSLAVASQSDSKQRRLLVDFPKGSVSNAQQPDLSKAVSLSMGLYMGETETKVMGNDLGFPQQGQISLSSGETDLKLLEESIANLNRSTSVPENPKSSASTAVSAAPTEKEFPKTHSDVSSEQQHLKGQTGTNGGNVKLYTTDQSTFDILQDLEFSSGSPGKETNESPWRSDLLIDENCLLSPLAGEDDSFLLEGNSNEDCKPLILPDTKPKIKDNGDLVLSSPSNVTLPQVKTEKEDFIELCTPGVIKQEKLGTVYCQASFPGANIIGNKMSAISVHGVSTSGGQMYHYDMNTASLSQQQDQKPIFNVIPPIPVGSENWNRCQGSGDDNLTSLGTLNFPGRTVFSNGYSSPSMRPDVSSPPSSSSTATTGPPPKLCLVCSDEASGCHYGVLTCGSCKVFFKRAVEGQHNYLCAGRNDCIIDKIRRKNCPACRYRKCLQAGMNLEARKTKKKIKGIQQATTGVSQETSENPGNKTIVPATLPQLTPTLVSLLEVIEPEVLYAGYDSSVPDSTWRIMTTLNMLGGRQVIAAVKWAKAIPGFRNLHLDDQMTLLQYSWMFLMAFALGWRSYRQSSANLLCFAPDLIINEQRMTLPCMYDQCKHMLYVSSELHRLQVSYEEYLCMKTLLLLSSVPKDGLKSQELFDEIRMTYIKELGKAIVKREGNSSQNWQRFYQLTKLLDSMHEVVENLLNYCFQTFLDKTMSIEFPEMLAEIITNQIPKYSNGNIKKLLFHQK
Assay [7] has the same target. Put plainly: GR-EFC Redistribution (AID 451; calls by dose curve; further: potency means the concentration at half of the fitted maximal effect). To be noted: CHO-K1 GR-EFC translocation, beta-gal luminescence, 2 h. The gist of the method: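 CHO-K1 cells expressing nuclear EA and GR-ED fragments of b-gal; compounds titrated up to 46 uM final, 2 h at 37 C. GR nuclear translocation read as complemented b-gal luminescence after 1 h RT detection.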
Assay [8] has as its target Mitogen-activated protein kinase 10 (Mus musculus) (UniProt Q61831). Put plainly: JNK3 AlphaScreen Assay (AID 530; active means well fitted curve in either direction with a large enough effect, not every such curve was filed as active;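 further: kinase came from lysate of stimulated human HepG2 cells; signal reports phosphorylation of biotinylated GST-cJun 1-79 at Ser73 with 10 µM ATP; on the % scale 0 is the no-effect control and ±100 the full control effect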). Particulars: JNK3 lysate, c-Jun phosphorylation; series mostly up to 57.1 µM. The essentials:
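HepG2 lysate (IL-1b/TNFa pre-activated) + biotin-GST-cJun 1-79 + anti-pSer73 cJun; cpd titration, 15 min RT; ATP 10 uM start; Tris pH 7.6, MgCl2, DTT, vanadate; beads in EDTA buffer; AlphaScreen.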

For assay [9], the target named is 3',5'-cyclic-AMP phosphodiesterase 4B (Homo sapiens) (UniProt Q07343). Put plainly: qHTS Assay for Inhibitors of PDE-IV (AID 607; active means well fitted activation curve with a large enough effect in the main read-out, with a control signal flat, not every such curve was filed as active; further: % of control where 0% means no effect). To be noted: HEK293 ACTOne CNG channel cells, membrane potential fluorescence; series mostly up to 22.9 µM. The gist of the method:
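Live HEK293 cells with a modified cyclic nucleotide-gated (CNG) channel report intracellular cAMP via membrane-potential dye fluorescence (ex 535/em 590 nm). Endogenous PDE-IV was targeted. Compounds were tested at up to 22.9 uM final; RO 20-1724 100 uM served as control.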

Assay [10] deals with Cytochrome P450 2C9 (Homo sapiens) (UniProt P11712). Put plainly: qHTS Assay for Inhibitors and Substrates of Cytochrome P450 2C9 (AID 883). Further: on the % scale 0 is the no-effect control and ±100 the full control effect; nearly all actives have a fitted effect of over 60% in size. To be noted: recombinant CYP2C9, luciferin-H luminescence, 60 min; series mostly up to 57.1 µM. The essentials:
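10nM CYP2C9 + 100uM Luciferin-H (=KM), 25mM KPO4; cpd 10 min 37C; NADPH regen, 60 min 37C; stop/detect with P450 Glo-Buffer 20 min; luminescence. Norm. to 57uM sulphaphenazole as full inhibition.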

The target of assay [11] is Cytochrome P450 2C19 (Homo sapiens) (UniProt P33261). Put plainly: qHTS Assay for Inhibitors and Substrates of Cytochrome P450 2C19 (AID 899). Further: potency means the concentration at half of the fitted maximal effect; nearly all actives have a fitted effect of over 60% in size. Particulars: recombinant CYP2C19, luciferin-H EGE luminescence; series mostly up to 57.1 µM. The gist of the method:
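Luminescent read-out of luciferin formed from Luciferin-H EGE (10uM, equal to KM). Enzyme 5nM in 50mM KPO4; compound added, 10 min at 37C, then NADPH regenerating system for 60 min at 37C. Full inhibition defined by 57uM ketoconazole.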

Assay [12] in a line: qHTS Assay for Lipid Storage Modulators (AID 1519; calls by dose curve). To be noted: Drosophila S3 cells, BODIPY lipid droplet/cell ratio, laser cytometry, cells loaded with oleic acid; for activity change, negative = inhibition: at 57.5 µM (top of the series). The essentials:
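Cells seeded at 5,000 per well were treated with compounds over a concentration series and loaded with oleic acid (400 uM, as added). Lipid droplet fluorescence (488 nm excitation, 500-530 nm channel) was read by laser-scanning cytometry and normalized to 20 uM Triacsin C.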

Assay [13] concerns the target Dual specificity protein kinase CLK4 (Homo sapiens) (UniProt Q9HAZ1). Nature of the assay: qHTS Assay for Inhibitors of CDC-like Kinase 4 (Kinase-Glo Assay) (AID 1770). Further: nearly all actives have a fitted effect of over 65% in size. Further: potency means the concentration at half of the fitted maximal effect. To be noted: recombinant Clk4, Kinase-Glo ATP depletion luminescence; series mostly up to 66.7 µM. The gist of the method: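 Clk4 25 nM, RS peptide 100 uM, ATP 1 uM, pH 7.5 Tris, 10 mM MgCl2, 2.5 mM DTT; 4.5 h RT; ATP depletion read by Kinase-Glo luminescence.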

The target is the same in assay [14]. Nature of the assay: qHTS Assay for Inhibitors of CDC-like Kinase 4 (ADP-Glo Assay) (AID 1771). Further: nearly all actives have a fitted effect of over 70% in size. Further: potency means the concentration at half of the fitted maximal effect. To be noted: recombinant CLK4, ADP-Glo luminescence; series mostly up to 80 µM. The gist of the method: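 25 nM Clk4, 100 uM RS peptide, 1 uM ATP (final); 2 mM MgCl2, 0.5 mM EGTA, 2.5 mM DTT, 0.01% Triton X-100; 1 hr RT. ADP-Glo readout: ATP depletion 45 min, conversion/luciferase 30 min, luminescence.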

For assay [15] the target is unchanged. Nature of the assay: qHTS Assay for Inhibitors of CDC-like Kinase 4 (ADP-FP Assay) (AID 1795). Further: nearly all actives have a fitted effect of over 60% in size. Further: potency means the concentration at half of the fitted maximal effect. To be noted: Transcreener ADP fluorescence polarization; series mostly up to 50 µM. The gist of the method:
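Kinase activity was followed as ADP output, converted from fluorescence polarization with a calibration curve. Reactions ran one hour at low ATP (1 uM) with RS peptide substrate.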

Assay [16] is described as follows: Primary qHTS for small molecule stabilizers of the endoplasmic reticulum resident proteome: Secreted ER Calcium Modulated Protein (SERCaMP) assay (AID 1508630). Further: on the % scale 0 is the no-effect control and ±100 the full control effect. To be noted: SH-SY5Y GLuc-SERCaMP (Gaussia luciferase released on ER calcium loss) secretion, thapsigargin, luminescence; series mostly up to 38.4 µM. The essentials:
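The SH-SY5Y reporter protocol was run at 3 concentrations up to 38.3 uM (primary) or 11 concentrations (follow-up): 16 h compound, 100 nM thapsigargin for 4 h, then extracellular luciferase luminescence.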

Assay [17] concerns the target Ubiquitin carboxyl-terminal hydrolase 1 (Homo sapiens) (UniProt O94782). Nature of the assay: Inhibitors of USP1/UAF1: Pilot qHTS (AID 504865).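 Further: rhodamine fluorescence freed from ubiquitin-rhodamine substrate followed over time; top concentration of the series differs between compounds; on the % scale 0 is the no-effect control and ±100 the full control effect; nearly all actives have a fitted effect of over 35% in size.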 Particulars: purified USP1/UAF1, Ub-rhodamine cleavage fluorescence; series mostly up to 54.9 µM. The essentials: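 Enzyme-free wells gave the negative control, while test wells held 1nM USP1/UAF1 preincubated with compound for 15 min at room temperature. Ub-Rho at 150nM final started the reaction, and fluorescence at 480/540 nm was recorded kinetically.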

Assay [18] concerns the target Cytochrome P450 3A4 (Homo sapiens) (UniProt P08684). Put plainly: qHTS Assay for Inhibitors and Substrates of Cytochrome P450 3A4 (AID 884). Further: on the % scale 0 is the no-effect control and ±100 the full control effect; nearly all actives have a fitted effect of over 50% in size. To be noted: recombinant CYP3A4, Luciferin-PPXE luminescence; series mostly up to 57.1 µM. The essentials:
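Luminescent readout of luciferin produced by CYP3A4 (20 nM) dealkylation of Luciferin-PPXE, 25 uM (its KM). NADPH-driven reaction ran 60 min at RT after 10 min compound preincubation; data scaled to 57 uM ketoconazole as 100% inhibition.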

The mark [19] stands for this setting: measured here: cell count channel max response.
The mark [20] stands for this setting: measured here: lipid channel max response.

Inconclusive results are not listed. Activity calls are given as the source filed them. Unless noted, the call rests on the fitted dose curve; in most records, active means well fitted curve in the direction sought with a large enough effect; inconclusive means small, poorly fitted or top-dose-only effect, or another doubt; inactive means no such curve, though single readings can be large; an effect the other way counts as inactive or inconclusive.

Dual specificity protein kinase CLK4 (Homo sapiens), sequence (Q9HAZ1 whole entry, looked up): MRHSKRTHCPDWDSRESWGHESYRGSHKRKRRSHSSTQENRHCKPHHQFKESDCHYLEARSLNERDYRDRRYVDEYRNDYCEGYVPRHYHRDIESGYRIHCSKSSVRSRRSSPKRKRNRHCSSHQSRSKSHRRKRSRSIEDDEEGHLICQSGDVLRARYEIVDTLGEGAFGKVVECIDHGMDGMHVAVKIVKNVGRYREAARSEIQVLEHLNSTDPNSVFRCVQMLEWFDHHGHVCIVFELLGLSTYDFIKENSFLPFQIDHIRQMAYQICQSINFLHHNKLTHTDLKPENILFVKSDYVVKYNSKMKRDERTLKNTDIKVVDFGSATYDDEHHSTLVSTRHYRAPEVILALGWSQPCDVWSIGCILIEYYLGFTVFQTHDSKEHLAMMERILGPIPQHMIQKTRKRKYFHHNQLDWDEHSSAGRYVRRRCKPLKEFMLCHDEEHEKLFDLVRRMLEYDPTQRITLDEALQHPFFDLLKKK
Ubiquitin carboxyl-terminal hydrolase 1 (Homo sapiens), sequence (O94782 whole entry, looked up): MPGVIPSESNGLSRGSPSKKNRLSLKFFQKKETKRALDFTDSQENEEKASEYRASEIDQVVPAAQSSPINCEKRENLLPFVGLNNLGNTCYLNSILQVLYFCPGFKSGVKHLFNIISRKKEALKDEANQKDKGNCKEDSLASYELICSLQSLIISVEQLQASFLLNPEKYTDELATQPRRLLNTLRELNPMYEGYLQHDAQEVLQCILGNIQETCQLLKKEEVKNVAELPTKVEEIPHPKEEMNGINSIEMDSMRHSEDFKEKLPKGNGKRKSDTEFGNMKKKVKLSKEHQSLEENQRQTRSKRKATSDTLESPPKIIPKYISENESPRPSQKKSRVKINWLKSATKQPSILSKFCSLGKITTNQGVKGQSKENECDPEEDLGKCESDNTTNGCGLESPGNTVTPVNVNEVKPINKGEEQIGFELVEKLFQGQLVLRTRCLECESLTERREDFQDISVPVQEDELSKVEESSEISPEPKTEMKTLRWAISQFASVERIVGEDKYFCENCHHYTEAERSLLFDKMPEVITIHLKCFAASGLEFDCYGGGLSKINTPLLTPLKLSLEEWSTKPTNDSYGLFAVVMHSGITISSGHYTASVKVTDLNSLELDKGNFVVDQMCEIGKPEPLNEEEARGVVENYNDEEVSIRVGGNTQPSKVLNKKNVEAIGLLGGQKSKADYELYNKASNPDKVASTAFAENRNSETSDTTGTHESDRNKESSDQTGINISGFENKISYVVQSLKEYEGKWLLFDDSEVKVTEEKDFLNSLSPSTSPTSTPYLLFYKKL
Lysosomal acid glucosylceramidase (Homo sapiens), sequence (P04062 whole entry, looked up): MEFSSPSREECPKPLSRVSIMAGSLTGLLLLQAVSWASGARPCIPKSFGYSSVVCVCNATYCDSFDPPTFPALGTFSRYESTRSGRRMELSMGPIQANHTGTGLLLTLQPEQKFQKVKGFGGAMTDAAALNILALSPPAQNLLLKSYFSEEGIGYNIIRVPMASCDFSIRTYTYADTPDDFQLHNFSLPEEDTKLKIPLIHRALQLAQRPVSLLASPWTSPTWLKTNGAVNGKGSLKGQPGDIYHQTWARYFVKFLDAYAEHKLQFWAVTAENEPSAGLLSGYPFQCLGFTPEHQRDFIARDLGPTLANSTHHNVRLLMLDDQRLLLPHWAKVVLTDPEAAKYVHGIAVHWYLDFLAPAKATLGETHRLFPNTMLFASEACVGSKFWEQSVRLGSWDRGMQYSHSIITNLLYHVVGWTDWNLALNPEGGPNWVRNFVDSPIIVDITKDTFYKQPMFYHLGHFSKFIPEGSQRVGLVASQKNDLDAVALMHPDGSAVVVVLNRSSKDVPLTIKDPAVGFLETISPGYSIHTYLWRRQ
3',5'-cyclic-AMP phosphodiesterase 4B (Homo sapiens), sequence (Q07343 whole entry, looked up): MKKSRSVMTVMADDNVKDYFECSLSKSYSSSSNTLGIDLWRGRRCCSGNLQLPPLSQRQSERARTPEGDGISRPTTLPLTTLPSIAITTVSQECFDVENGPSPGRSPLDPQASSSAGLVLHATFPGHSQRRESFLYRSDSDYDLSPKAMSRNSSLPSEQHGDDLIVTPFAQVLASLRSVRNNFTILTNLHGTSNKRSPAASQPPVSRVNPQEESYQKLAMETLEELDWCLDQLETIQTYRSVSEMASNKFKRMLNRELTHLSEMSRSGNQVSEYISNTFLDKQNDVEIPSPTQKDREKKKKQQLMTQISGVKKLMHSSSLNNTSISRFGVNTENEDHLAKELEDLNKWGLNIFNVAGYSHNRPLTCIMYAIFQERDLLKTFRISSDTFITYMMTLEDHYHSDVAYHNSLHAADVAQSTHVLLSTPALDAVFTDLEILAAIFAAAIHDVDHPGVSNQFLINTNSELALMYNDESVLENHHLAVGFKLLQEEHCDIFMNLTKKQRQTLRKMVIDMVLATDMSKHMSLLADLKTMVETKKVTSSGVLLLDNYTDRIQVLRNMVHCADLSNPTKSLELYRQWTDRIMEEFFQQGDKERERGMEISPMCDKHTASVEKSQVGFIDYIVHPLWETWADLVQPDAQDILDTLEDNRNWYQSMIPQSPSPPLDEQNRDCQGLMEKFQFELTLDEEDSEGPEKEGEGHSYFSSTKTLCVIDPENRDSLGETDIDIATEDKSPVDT
Cytochrome P450 1A2 (Homo sapiens), sequence (P05177 whole entry, looked up): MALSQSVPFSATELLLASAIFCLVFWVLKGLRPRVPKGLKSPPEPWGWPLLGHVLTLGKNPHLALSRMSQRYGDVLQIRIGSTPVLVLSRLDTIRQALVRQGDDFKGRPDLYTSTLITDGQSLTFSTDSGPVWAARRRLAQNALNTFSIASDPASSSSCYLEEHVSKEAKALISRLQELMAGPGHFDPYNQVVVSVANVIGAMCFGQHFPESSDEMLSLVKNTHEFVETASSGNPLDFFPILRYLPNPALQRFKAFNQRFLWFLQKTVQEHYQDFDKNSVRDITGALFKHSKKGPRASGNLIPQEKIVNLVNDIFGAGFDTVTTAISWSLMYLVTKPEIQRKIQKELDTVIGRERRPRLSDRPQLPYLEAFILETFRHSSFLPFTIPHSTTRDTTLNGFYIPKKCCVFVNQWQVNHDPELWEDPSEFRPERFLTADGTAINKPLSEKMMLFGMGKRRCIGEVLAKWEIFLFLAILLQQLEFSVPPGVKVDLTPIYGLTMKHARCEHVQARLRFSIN
Cytochrome P450 3A4 (Homo sapiens), sequence (P08684 whole entry, looked up): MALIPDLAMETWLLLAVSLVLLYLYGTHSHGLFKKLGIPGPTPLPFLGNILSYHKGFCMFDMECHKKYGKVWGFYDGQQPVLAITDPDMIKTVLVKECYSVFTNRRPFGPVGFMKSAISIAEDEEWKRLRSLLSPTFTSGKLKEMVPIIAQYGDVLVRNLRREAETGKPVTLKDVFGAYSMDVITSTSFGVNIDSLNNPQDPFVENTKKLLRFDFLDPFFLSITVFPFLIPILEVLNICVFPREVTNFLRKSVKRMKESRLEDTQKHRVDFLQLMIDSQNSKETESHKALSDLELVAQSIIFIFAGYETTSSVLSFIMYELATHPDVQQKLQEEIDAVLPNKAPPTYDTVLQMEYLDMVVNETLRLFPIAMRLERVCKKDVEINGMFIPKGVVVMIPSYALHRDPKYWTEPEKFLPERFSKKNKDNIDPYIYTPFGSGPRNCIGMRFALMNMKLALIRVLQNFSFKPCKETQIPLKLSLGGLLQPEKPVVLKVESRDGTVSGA
Cytochrome P450 2C19 (Homo sapiens), sequence (P33261 whole entry, looked up): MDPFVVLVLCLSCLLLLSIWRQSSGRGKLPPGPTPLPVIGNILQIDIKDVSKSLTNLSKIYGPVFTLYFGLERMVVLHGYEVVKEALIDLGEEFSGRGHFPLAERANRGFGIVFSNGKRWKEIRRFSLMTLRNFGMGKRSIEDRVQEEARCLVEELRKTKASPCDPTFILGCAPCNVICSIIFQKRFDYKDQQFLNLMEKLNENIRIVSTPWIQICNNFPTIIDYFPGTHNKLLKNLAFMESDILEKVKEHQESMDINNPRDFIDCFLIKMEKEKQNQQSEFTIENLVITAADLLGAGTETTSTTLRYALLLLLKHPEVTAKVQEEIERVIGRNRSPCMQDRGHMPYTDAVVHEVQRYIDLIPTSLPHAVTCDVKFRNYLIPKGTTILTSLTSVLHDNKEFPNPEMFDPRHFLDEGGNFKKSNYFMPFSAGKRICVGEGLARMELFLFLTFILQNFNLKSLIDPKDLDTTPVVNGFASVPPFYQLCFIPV

As for `CN(C)c1ccc(-c2cc(Nc3ccc(F)cc3)ncn2)cc1`, the Potency in [1] was > 11.4 µM (inactive); in [3], 398 nM (active); in [6] it was > 46 µM (inactive); in [7] it was > 46 µM (inactive); in assay [11], 2 µM (active); in assay [13] it was 11.2 µM (active). In addition, the Potency in assay [14] is 14.1 µM (active). In addition, the activity change, negative = inhibition in assay [2] is -18.2% (inactive); in assay [4] it was -8.8% (inactive); in assay [10] it was 8.7% [at 2.29 µM] (inactive); in assay [12] it was 8.67% (inactive). The activity, negative = inhibition in assay [5] was -12% (inactive). In [8], the compound was called inactive. Besides, the Potency result in assay [9], in [15] and in [16] was “inactive” in each case. Further, the max response is -11.3% in assay [12] (setting [19]) and -0.85% in assay [12] (setting [20]).

`c1nc(N2CCNCC2)c2cc(-c3ccoc3)ccc2n1`: the Potency in [1] was > 11.4 µM (inactive); in [6], > 46 µM (inactive); in assay [7], > 46 µM (inactive); in assay [13], 1.58 µM (active); in assay [14] it was 3.16 µM (active); in assay [15] it was 0.708 µM (active). Also, the activity change, negative = inhibition in assay [2] is -10.9% (inactive); in assay [4], 9.12% (inactive); in assay [12], 3.07% (inactive). For the same compound, in assay [5], the activity, negative = inhibition was -4.93% (inactive). For the same compound, in assay [8], the compound was called inactive. Further, the Potency entry in assay [9], in assay [17] and in assay [16] was “inactive” in each case. The max response in [12] (setting [19]) amounted to 29.3%; in assay [12] (setting [20]), 29.5%.

Take `Cc1noc(C)c1-c1ccc2ncnc(N(C)C)c2c1`: the Potency in assay [1] was > 11.4 µM (inactive); in [3], 631 nM (active); in assay [6] it was > 46 µM (inactive); in assay [7], > 46 µM (inactive); in [13], 7.08 µM (active); in [14] it was 4.47 µM (active). Moreover, in assay [15], the Potency was 2 µM (active). For the same compound, the activity change, negative = inhibition in [2] is -2.75% (inactive); in [12], 3.59% (inactive). Further, the activity, negative = inhibition in [5] was -14.9% (inactive). Moreover, the compound was classed as inactive in [8]. In addition, the Potency entry in assay [9], in assay [17] and in assay [16] was “inactive” throughout. Also, the max response came out at 19% in assay [12] (setting [19]) and 20.5% in assay [12] (setting [20]).

As to `COc1ccc(-c2nc3cnc(N4CCN(C)CC4)nc3n(Cc3ccc(F)cc3)c2=O)cc1`, the Potency was > 11.4 µM (inactive) in assay [1], 10000 nM (active) in [3], > 9.22 µM (inactive) in assay [6] and > 46 µM (inactive) in assay [7]. In addition, the activity change, negative = inhibition in [2] is 99.5% [activator] (active); in assay [4], 113% [activator] (active); in assay [12], 0.278% (inactive). Further, the Potency entry in assay [18], in assay [13], in assay [14], in assay [15], in assay [17] and in [16] was “inactive” throughout. The max response in [12] (setting [19]) turned out to be 11.6%; in assay [12] (setting [20]), 10.9%.

In the case of `CN(C)C(=O)c1ccc(-c2cc(-n3ccnc3)ncn2)cc1`, the Potency in [1] is > 11.4 µM (inactive); in assay [6], > 46 µM (inactive); in [7], > 46 µM (inactive); in assay [13] it was 11.2 µM (active); in assay [14], 10 µM (active); in assay [15], 12.6 µM (active). The activity change, negative = inhibition was -15.5% (inactive) in assay [2], 7.69% (inactive) in assay [4] and 4.31% (inactive) in assay [12]. In assay [5], the activity, negative = inhibition was 7.04% (inactive). Besides, the result in [8] was inactive. The Potency result in assay [9], in assay [17] and in [16] was “inactive” throughout. For the same compound, the max response in assay [12] (setting [19]) worked out at 14.1%; in assay [12] (setting [20]), 16.5%.

Take `COc1ccc(Oc2ncc3nc(C)c(=O)n(Cc4cccc(OC)c4)c3n2)cc1`: the figures for the Potency in assay [1], in assay [6] and in assay [7] were > 11.4 µM (inactive), > 9.22 µM (inactive) and > 46 µM (inactive), respectively. For the same compound, the activity change, negative = inhibition in assay [2] is -16% (inactive); in assay [4] it was 6.92% (inactive); in assay [12], 4.03% (inactive). In assay [5], the activity, negative = inhibition was -8.96% (inactive). Also, the result in assay [8] was inactive. Besides, the max response in [12] (setting [19]) was 6.56%; in assay [12] (setting [20]) it was 8.3%. Also, the Potency result in [13], in [14], in assay [15], in assay [17] and in assay [16] was “inactive” throughout.
